Experimental data as given in PubChem BioAssay (NCI).
About 79,000 compounds went through this panel and 15% of them were active in at least one assay; those are over-represented in the sample as a whole. Unmarked numbers belong to inactive results. The source made the active and inactive calls. No stated cut-off is given here; in the data, active means growth inhibition above about 70%; inactive means the rest.

Columns and labels:
[1] = NCI Yeast Anticancer Drug Screen. Data for the wt2 strain (AID 169);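 further: 0% = growth of vehicle-treated yeast cultures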; details: S. cerevisiae wt2 strain growth inhibition, active compounds read high
Summary of the method: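 Read-out: growth inhibition versus vehicle-treated control cultures after compound exposure of the yeast strain.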

[2] = NCI Yeast Anticancer Drug Screen. Data for the mlh1 strain (AID 171);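 further: 0% = growth of vehicle-treated control cultures of the same strain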; details: S. cerevisiae mlh1 strain growth inhibition, active compounds read high
Summary of the method: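 Read-out: growth inhibition versus vehicle controls. Strain: engineered yeast with a defined DNA repair or cell cycle defect, compound-treated.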

[3] = NCI Yeast Anticancer Drug Screen. Data for the sgs1 strain (AID 173);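 further: 0% = growth of vehicle-only control cultures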; details: S. cerevisiae sgs1 mutant, active compounds read high
Summary of the method: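 Read-out: yeast growth inhibition relative to vehicle controls, following compound exposure of a strain with a defined DNA repair/cell cycle alteration.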

[4] = NCI Yeast Anticancer Drug Screen. Data for the mlh1 rad18 strain (AID 175); details: S. cerevisiae mlh1 rad18 strain growth inhibition, active compounds read high
Summary of the method: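 Yeast w/ defined DNA-repair lesions; compound exposure; growth vs vehicle controls → % inhibition.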

[5] = NCI Yeast Anticancer Drug Screen. Data for the rad18 strain (AID 177); details: S. cerevisiae rad18 mutant growth inhibition, active compounds read high
Summary of the method: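 Readout: growth inhibition vs vehicle controls. Cells: genetically altered yeast strain, DNA repair defect.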

[6] = NCI Yeast Anticancer Drug Screen. Data for the rad52 strain (AID 147);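 further: 0% = growth of vehicle-treated control cultures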; details: S. cerevisiae rad52 mutant growth inhibition, active compounds read high
Summary of the method: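 Read-out: growth inhibition versus vehicle-treated controls. Cells were a DNA repair-deficient yeast strain treated with compounds.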

[7] = NCI Yeast Anticancer Drug Screen. Data for the wt1 strain (AID 149);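 further: 0% = growth of vehicle-treated wt1 cultures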; details: S. cerevisiae wt1 strain (SPY 50644) growth inhibition, active compounds read high
Summary of the method: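 wt1 yeast, compound-treated; % growth inhibition vs vehicle control.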

[8] = NCI Yeast Anticancer Drug Screen. Data for the rad50EPP+ strain (AID 151);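 further: 0% = growth of vehicle-treated control cultures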; details: S. cerevisiae rad50 mutant strain, active compounds read high
Summary of the method: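 Growth inhibition read against vehicle controls in rad50EPP+ yeast, a strain altered in DNA damage repair, after compound exposure.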

[9] = NCI Yeast Anticancer Drug Screen. Data for the mgt1 strain (AID 153); details: S. cerevisiae mgt1 mutant growth inhibition, active compounds read high
Summary of the method: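 mgt1 yeast grown with test compound; read-out is growth inhibition versus vehicle-treated cultures.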

[10] = NCI Yeast Anticancer Drug Screen. Data for the rad50 strain (AID 155);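 further: 0% = growth of vehicle-only cultures of the same strain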; details: S. cerevisiae rad50 strain growth inhibition, active compounds read high
Summary of the method: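 Genetically altered yeast (DNA repair pathway); compound treatment; growth inhibition vs vehicle ctrl.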

[11] = NCI Yeast Anticancer Drug Screen. Data for the mec2-1 strain (AID 157); details: S. cerevisiae mec2-1 strain, active compounds read high
Summary of the method: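 Yeast mec2-1 mutant treated with compound. Readout: growth inhibition vs vehicle controls.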

[12] = NCI Yeast Anticancer Drug Screen. Data for the rad14 strain (AID 159);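 further: 0% = growth of vehicle-treated control cultures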; details: S. cerevisiae rad14 strain growth inhibition, active compounds read high
Summary of the method: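 Test compounds were applied to a repair-deficient yeast strain. Its growth was then compared with that of cultures given vehicle alone, and inhibition was expressed relative to those controls.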

[13] = NCI Yeast Anticancer Drug Screen. Data for the sgs1 mgt1 strain (AID 161);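 further: 0% = growth of cultures given vehicle only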; details: S. cerevisiae sgs1 mgt1 strain, active compounds read high
Summary of the method: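 Genetically altered yeast, compound exposure, growth inhibition relative to vehicle.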

[14] = NCI Yeast Anticancer Drug Screen. Data for the CLN2oe strain (AID 163);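 further: 0% = growth of vehicle-only control cultures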; details: S. cerevisiae CLN2oe strain, active compounds read high
Summary of the method: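 Read-out: yeast growth inhibition, expressed relative to vehicle-only controls. The strain bears an engineered cell-cycle alteration.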

[15] = NCI Yeast Anticancer Drug Screen. Data for the cln2 rad14 strain (AID 165);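 further: 0% = growth equal to vehicle treated cultures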; details: S. cerevisiae cln2 rad14 strain, active compounds read high
Summary of the method: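 cln2 rad14 yeast strain; compound exposure; growth inhibition read vs vehicle controls.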

[16] = NCI Yeast Anticancer Drug Screen. Data for the bub3 strain (AID 167); details: S. cerevisiae bub3 mutant strain, active compounds read high
Summary of the method: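 Yeast carrying a defined mutation is treated with each compound, and growth is compared with that of vehicle-exposed cells to give inhibition.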

[17] = at 5.0 µM (retest, dose inferred, filed as 0.5)
[18] = at 50.0 µM (retest, dose inferred, filed as 5.0)

CC1C(c2ccccc2)SC(=N)N1C (stereo unspecified)
growth inhibition ([1]; at 1.2 µM): 1%
growth inhibition ([1]; at 3.7 µM): 8%
growth inhibition ([1]; at 11.0 µM): 0%
growth inhibition ([1]; at 33.0 µM): 0%
growth inhibition ([1]; at 100.0 µM): 0%
growth inhibition ([2]; at 1.2 µM): -1%
growth inhibition ([2]; at 3.7 µM): -2%
growth inhibition ([2]; at 11.0 µM): 0%
growth inhibition ([2]; at 33.0 µM): -1%
growth inhibition ([2]; at 100.0 µM): -1%
growth inhibition ([3]; at 1.2 µM): -1%
growth inhibition ([3]; at 3.7 µM): 0%
growth inhibition ([3]; at 11.0 µM): 1%
growth inhibition ([3]; at 33.0 µM): 1%
growth inhibition ([3]; at 100.0 µM): 0%
growth inhibition [4, 17]: 6%
growth inhibition [4, 18]: 52%
growth inhibition ([4]; at 50.0 µM): -18.4%
growth inhibition ([5]; at 1.2 µM): -1%
growth inhibition ([5]; at 3.7 µM): 1%
growth inhibition ([5]; at 11.0 µM): -2%
growth inhibition ([5]; at 33.0 µM): -3%
growth inhibition ([5]; at 100.0 µM): -4%

CCC[CH2][Ge]([CH2]CCC)([CH2]CCC)[O]C(=O)C(O)c1ccccc1 (stereo unspecified)
growth inhibition ([6]; at 1.2 µM): 1%
growth inhibition ([6]; at 3.7 µM): 11%
growth inhibition ([6]; at 11.0 µM): 45%
growth inhibition ([6]; at 33.0 µM): 88% (active)
growth inhibition ([6]; at 100.0 µM): 98% (active)
growth inhibition ([7]; at 1.2 µM): -4%
growth inhibition ([7]; at 3.7 µM): -5%
growth inhibition ([7]; at 11.0 µM): 11%
growth inhibition ([7]; at 33.0 µM): 60%
growth inhibition ([7]; at 100.0 µM): 99% (active)
growth inhibition ([8]; at 1.2 µM): -2%
growth inhibition ([8]; at 3.7 µM): 3%
growth inhibition ([8]; at 11.0 µM): 8%
growth inhibition ([8]; at 33.0 µM): 21%
growth inhibition ([8]; at 100.0 µM): 49%
growth inhibition ([9]; at 1.2 µM): -1%
growth inhibition ([9]; at 3.7 µM): -1%
growth inhibition ([9]; at 11.0 µM): 10%
growth inhibition ([9]; at 33.0 µM): 93% (active)
growth inhibition ([9]; at 100.0 µM): 99% (active)
growth inhibition ([10]; at 1.2 µM): 3%
growth inhibition ([10]; at 3.7 µM): 9%
growth inhibition [10, 17]: 95% (active)
growth inhibition ([10]; at 11.0 µM): 36%
growth inhibition ([10]; at 33.0 µM): 90% (active)
growth inhibition [10, 18]: 95% (active)
growth inhibition ([10]; at 50.0 µM): 90.2% (active)
growth inhibition ([10]; at 100.0 µM): 97% (active)
growth inhibition ([11]; at 1.2 µM): -1%
growth inhibition ([11]; at 3.7 µM): 2%
growth inhibition [11, 17]: 50%
growth inhibition ([11]; at 11.0 µM): 17%
growth inhibition ([11]; at 33.0 µM): 69%
growth inhibition [11, 18]: 50%
growth inhibition ([11]; at 50.0 µM): 90.5% (active)
growth inhibition ([11]; at 100.0 µM): 99% (active)
growth inhibition ([12]; at 1.2 µM): -3%
growth inhibition ([12]; at 3.7 µM): -7%
growth inhibition ([12]; at 11.0 µM): -1%
growth inhibition ([12]; at 33.0 µM): 68%
growth inhibition ([12]; at 100.0 µM): 99% (active)
growth inhibition [13, 17]: 97% (active)
growth inhibition [13, 18]: 97% (active)
growth inhibition ([13]; at 50.0 µM): 89.5% (active)
growth inhibition ([14]; at 1.2 µM): -3%
growth inhibition ([14]; at 3.7 µM): 5%
growth inhibition ([14]; at 11.0 µM): 17%
growth inhibition ([14]; at 33.0 µM): 83% (active)
growth inhibition ([14]; at 100.0 µM): 99% (active)
growth inhibition [15, 17]: 12%
growth inhibition [15, 18]: 12%
growth inhibition ([15]; at 50.0 µM): 91.2% (active)
growth inhibition ([16]; at 1.2 µM): -2%
growth inhibition ([16]; at 3.7 µM): -4%
growth inhibition [16, 17]: 27%
growth inhibition ([16]; at 11.0 µM): 24%
growth inhibition ([16]; at 33.0 µM): 88% (active)
growth inhibition [16, 18]: 27%
growth inhibition ([16]; at 50.0 µM): 88.3% (active)
growth inhibition ([16]; at 100.0 µM): 99% (active)
growth inhibition ([1]; at 1.2 µM): -2%
growth inhibition ([1]; at 3.7 µM): -2%
growth inhibition ([1]; at 11.0 µM): 16%
growth inhibition ([1]; at 33.0 µM): 81% (active)
growth inhibition ([1]; at 100.0 µM): 99% (active)
growth inhibition ([2]; at 1.2 µM): -1%
growth inhibition ([2]; at 3.7 µM): -2%
growth inhibition ([2]; at 11.0 µM): 14%
growth inhibition ([2]; at 33.0 µM): 88% (active)
growth inhibition ([2]; at 100.0 µM): 99% (active)
growth inhibition ([3]; at 1.2 µM): -1%
growth inhibition ([3]; at 3.7 µM): -1%
growth inhibition ([3]; at 11.0 µM): 28%
growth inhibition ([3]; at 33.0 µM): 91% (active)
growth inhibition ([3]; at 100.0 µM): 99% (active)
growth inhibition [4, 17]: 84% (active)
growth inhibition [4, 18]: 84% (active)
growth inhibition ([4]; at 50.0 µM): 89.7% (active)
growth inhibition ([5]; at 1.2 µM): 10%
growth inhibition ([5]; at 3.7 µM): 7%
growth inhibition ([5]; at 11.0 µM): 55%
growth inhibition ([5]; at 33.0 µM): 89% (active)
growth inhibition ([5]; at 100.0 µM): 99% (active)
